Rows were chosen to be rich in hits. Some 12% of all compounds tested hit in one or more screens of this group.
BAZ2B block – qHTS Assay for Inhibitors of BAZ2B. Bromodomain adjacent to zinc finger domain protein 2B (Homo sapiens), Q9UIF8. AlphaScreen BAZ2B-H3K14Ac peptide displacement. Potency, µM (series often up to 114 µM), for inactives: at the highest dose activity change, negative = inhibition, hits mostly inhibitors. 4.4% of 360,000 active. AID 504333, 2011; note: % is set by controls: 0 for no effect and ±100 for the full control effect; nearly all actives have a fitted effect of over 60% in size
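Compounds, titrated to a top concentration of 110 uM, were incubated 30 min at room temperature with preformed BAZ2B/acetyl-K14 H3 peptide complex (50 nM each). Proximity signal was measured by AlphaScreen after 20 min with beads.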
JMJD2A Tudor inh – qHTS Assay for Inhibitors of JMJD2A-Tudor Domain. Lysine-specific demethylase 4A (Homo sapiens), O75164. AlphaScreen JMJD2A-Tudor / H3K4me3 peptide binding. Potency, µM (series often up to 114 µM), without a hit: at the highest dose activity change, negative = inhibition, most hits filed as inhibitors. 4.4% of 390,000 active. AID 504339, 2011; note: % is set by controls: 0 for no effect and ±100 for the full control effect; nearly all actives have a fitted effect of over 50% in size
HP1b binding inh – HTS for Inhibitors of HP1-beta Chromodomain Interactions with Methylated Histone Tails | Chromobox protein homolog 1 (Homo sapiens), P83916 | AlphaScreen HP1-beta / biotin-H3K9me3 peptide binding | Potency, µM (top dose mostly 114 µM), for the others: at the top dose activity change, negative = inhibition, hits mostly inhibitors | 0.56% of 390,000 active | AID 540317, 2011; note: nearly all actives have a fitted effect of over 70% in size
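AlphaScreen: HP1-beta (50 nM) preformed 30 min with biotin-H3(1-18)K9me3 peptide (50 nM) in PBS pH 7.4, 0.01% Tween-20. Compound added for 30 min at RT, then streptavidin donor/nickel chelate acceptor beads (10 ug/mL) for 30 min.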
Sfp inh – qHTS Assay for Inhibitors of Bacillus subtilis Sfp phosphopantetheinyl transferase (PPTase); 4'-phosphopantetheinyl transferase ffp (Bacillus subtilis), Q9F4F7; Biochemical Sfp PPTase activity, qHTS; AID 1490, 2009; 3.5% of 310,000 active; Potency, µM, for inactives: largest response in the series, negative = inhibition, hits mostly inhibitors;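 note: the enzyme is Sfp with the accession as filed and its product quenches rhodamine fluorescence; 0% = enzyme reaction without inhibitor and -100% = no enzyme wells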
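After 15 min at room temperature with compound, 15 nM Sfp received 5 uM rhodamine-CoA plus 12.5 uM BHQ-2-ybbR (50 mM Hepes pH 7.6, 10 mM MgCl2). Rate came from the fluorescence difference over 30 min, ex 525/em 598 nm.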
L3MBTL1 inh – qHTS Assay for the Inhibitors of L3MBTL1 | AlphaScreen L3MBTL1–H3K9me1 peptide binding | Potency, µM (series often up to 57.1 µM), inactives show at the top dose activity, negative = inhibition, actives largely listed as inhibitors | 0.66% of 230,000 active | AID 485360, 2010; note: % is set by controls: 0 for no effect and ±100 for the full control effect; nearly all actives have a fitted effect of over 60% in size
Target sequence (Q9Y468 whole entry, looked up): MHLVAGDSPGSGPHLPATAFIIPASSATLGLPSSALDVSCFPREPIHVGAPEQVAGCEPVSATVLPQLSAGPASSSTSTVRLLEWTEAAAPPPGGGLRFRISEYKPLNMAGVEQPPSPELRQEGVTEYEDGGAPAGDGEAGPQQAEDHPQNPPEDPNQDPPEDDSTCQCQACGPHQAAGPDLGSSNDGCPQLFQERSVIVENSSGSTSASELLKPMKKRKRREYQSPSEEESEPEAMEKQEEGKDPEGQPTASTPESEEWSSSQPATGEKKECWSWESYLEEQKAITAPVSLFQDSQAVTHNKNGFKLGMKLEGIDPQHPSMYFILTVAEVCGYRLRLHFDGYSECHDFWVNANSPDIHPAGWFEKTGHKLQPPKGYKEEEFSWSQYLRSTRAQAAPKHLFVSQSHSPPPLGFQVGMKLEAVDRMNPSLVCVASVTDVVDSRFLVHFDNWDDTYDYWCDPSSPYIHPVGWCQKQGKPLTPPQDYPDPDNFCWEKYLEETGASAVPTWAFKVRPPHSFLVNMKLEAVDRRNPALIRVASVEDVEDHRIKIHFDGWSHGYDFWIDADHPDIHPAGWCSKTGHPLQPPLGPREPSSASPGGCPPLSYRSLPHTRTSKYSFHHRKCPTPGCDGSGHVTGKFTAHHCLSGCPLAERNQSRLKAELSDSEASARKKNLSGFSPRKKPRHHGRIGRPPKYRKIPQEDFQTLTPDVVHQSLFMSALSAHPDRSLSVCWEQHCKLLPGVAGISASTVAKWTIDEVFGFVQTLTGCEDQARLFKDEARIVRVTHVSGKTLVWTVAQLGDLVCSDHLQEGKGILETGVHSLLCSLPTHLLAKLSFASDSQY
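L3MBTL1 50 nM + b-AHA-H3(1-15)K9me1 75 nM, 30 min RT; compound added, 30 min RT; streptavidin donor/Ni-chelate acceptor beads 10 ug/mL each final, 30 min RT dark; AlphaScreen read.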
G9a block – qHTS Assay for Inhibitors of Histone Lysine Methyltransferase G9a; Histone-lysine N-methyltransferase EHMT2 (Homo sapiens), Q96KQ7; G9a H3K9 monomethylation, AlphaScreen, 2 h; Potency, µM (top dose mostly 102 µM), for inactives: at the highest dose activity, negative = inhibition, usual class: inhibitors; 8.8% of 350,000 active; AID 504332, 2011; note: % is set by controls: 0 for no effect and ±100 for the full control effect; nearly all actives have a fitted effect of over 75% in size
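Methyltransferase reactions run at room temperature for 2 h (20 nM enzyme, 500 nM biotin-H3K9 peptide, 20 uM SAM) after a 15 min compound preincubation; product detected by AlphaScreen beads and anti-H3K9me1 antibody.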
* = called active by the depositor; ? = inconclusive; / = no result shown; [ ] = remark or other dose. Calls come from the whole dose curve; as a rule, active = well fitted curve in the direction sought with a large enough effect; inconclusive = small, poorly fitted or top-dose-only effect, or another doubt; inactive = no such curve, though single readings can be large; an effect the other way counts as inactive or inconclusive. Potency is the fitted concentration of half-maximal effect.

SMILES	BAZ2B block	JMJD2A Tudor inh	HP1b binding inh	Sfp inh	L3MBTL1 inh	G9a block
Fc1ccc(NC(=S)N2CCCc3ccccc32)cc1	?	-26.1%	-17.4%	-19.8%	-7.4%	39.8µM*
COCCn1nnnc1C(c1ccccc1OC)N1CCN(C(=O)c2ccco2)CC1 (configuration not stated)	-25.7%	?	52.1%	2.3%	/	50.1µM*
O=C(Nc1ccc(N2CCOCC2)cc1N1CCOCC1)c1ccccc1	/	-13.0%	4.6%	/	-14.8%	/
CC(C)C(=O)NNc1ccccc1	5.3%	-4.8%	28.3%	-1.8%	-1.1%	-4.7%[59 µM]
CN(CC(=O)Nc1ccc(N2CCOCC2)cc1)C(=O)CCNC(=O)c1ccccc1Cl	-1.2%	-3.4%	9.8%	/	2.6%	44.7µM*
CCOc1cc(/C=N/Nc2nc(-c3cccs3)c(NC(C)=O)s2)ccc1O	39.8µM*	28.2µM*	20µM*	-27.7%	-6.3%	20µM*
Cc1cc(Br)ccc1OCCCCNCCO	?	3.16µM*	?	-16.2%	6.1%	/
COc1cc(C2CC(=O)NC(SCC(=O)Nc3ccccc3C)=C2C#N)ccc1O (configuration not stated)	-6.4%	-8.7%	26.5%	3.7%	-7.3%	-3.7%[59 µM]
Nc1ccccc1Nc1c(F)c(F)nc(F)c1Cl	?	-32.9%	12.8%	6.0%	/	12.6µM*
Cn1c(SCC(=O)O)nnc1-c1cccc(NC(=O)c2cccc3ccccc23)c1	-13.3%	-4.4%[11.4 µM]	33.2%	-5.0%	0.2%	31.6µM*
C=CCOC(=O)N[C@H](/C(C(=O)OC)=C(\C)NCc1ccccc1)c1cccc(C(F)(F)F)c1	/	/	/	-14.3%	/	/
CNc1ncnc2sc(-c3ccccc3)cc12	10.9%	-5.3%	32.0%	-29.5%	/	-2.7%
C/C(N)=C(/C#N)C(=O)CSc1cc(Cl)ccc1Cl	-18.4%	-7.1%	27.8%	2.8%	0.5%	?
CC(=C/c1ccco1)/C=N/NC(=O)c1ccncc1	-22.6%	-12.1%	21.3%	-7.4%	-8.8%	7.5%[59 µM]
CC(=O)Nc1cccc(OCc2cccc(C3Nc4ccccc4C(=O)N3Cc3ccco3)c2)c1 (configuration not stated)	/	31.6µM*	/	/	/	/
CC(=O)c1cccc(OCC(O)CNCC2CCCCC2)c1 (configuration not stated)	56.2µM*	8.91µM*	70.8µM*	3.5%	/	-5.1%
CC(=O)c1ccc(NC(=O)CSC2=Nc3ccccc3N=C(c3ccc(F)cc3)C2)cc1	-11.4%	-10.5%	17.9%[57 µM]	/	/	4.7%[59 µM]
Cc1cc(-c2nc3ncccc3o2)ccc1NC(=O)c1ccc(Cl)cc1	-3.8%	-6.7%	34.6%	/	/	0.1%[59 µM]
O=[N+]([O-])c1ccc(Nc2ccc(N3CCOCC3)cc2)c([N+](=O)[O-])c1	11.2µM*	?	31.6µM*	-15.7%	/	22.4µM*
CCN1CCN(CCCN(Cc2ccco2)C(=S)Nc2cc(Cl)ccc2C)CC1	-8.7%	-8.2%	4.4%	-86.6%	17.3%	28.2µM*
COc1ccccc1OC(C)C(=O)Nc1ccc2c(c1)OCCO2 (configuration not stated)	-3.9%	-17.9%	-14.1%	15.3%	/	31.6µM*
COc1ccc(-c2csc(Cc3nnc(N4CCOCC4)n3-c3ccccc3)n2)cc1	5.2%	-20.9%	19.0%	-2.6%	-1.2%	50.1µM*
CN(C)c1ccc(CNC(=O)C2CCN(S(=O)(=O)c3ccc4c(ccn4C)c3)CC2)cc1	?	?	9.7%[57 µM]	/	/	?
CCOc1ccc(C2=Cc3cc(OC)c(OC)cc3C(=C(Cl)Cl)O2)cc1	?	/	/	-24.6%	/	7.08µM*
O=C1COc2ccc(NC(=O)c3ccccc3C(=O)O)cc2N1	-16.5%	-9.4%	31.3%	79.4µM*	/	?
SMILES	BAZ2B block	JMJD2A Tudor inh	HP1b binding inh	Sfp inh	L3MBTL1 inh	G9a block
N#Cc1ccc(NCCNCC(=O)N2N=CCC2C#N)nc1 (configuration not stated)	/	/	/	-13.7%	/	/
Cn1c(CN2CCCC2)nc2cc(NC(=O)c3cccs3)ccc21	?	-35.6%	20.3%	-20.4%	-5.1%	14.1µM*
CN1CCc2c(sc3c2C(=O)NC(c2ccc(C(C)(C)C)cc2)N3)C1 (configuration not stated)	-16.7%	?	6.6%	/	/	8.91µM*
Cc1ccc(NC(=O)CCc2nc3cccnc3n2-c2ccccc2)cc1Cl	?	-24.5%	-1.0%	/	/	?
CSc1ccc(C2NC(=O)c3c(sc4c3CCN(C)C4)N2)cc1 (configuration not stated)	-33.7%	?	1.1%	?	/	39.8µM*
O=C1/C(=C\c2ccco2)SC(=S)N1c1ccc(O)cc1	35.5µM*	?	-31.1%	15.8µM*	?	39.8µM*
O=C(O)[C@@H]1CSC2(CCSC2)N1 (some centres not stated)	/	/	/	44.7µM*	6.7%	?
CCCCC(=O)Nc1ccc2c(c1)nc(CN1CCN(C(=O)OCC)CC1)n2C	-2.0%	6.9%	34.7%	3.2%	/	-23.5%
Cc1cc(C)n(-c2nc3ccccc3s2)n1	110.5%	86.9%	157.5%	-2.7%	10.4%	83.0%
COc1ccc(-c2csc(Cc3nnc4n3CCCCC4)n2)cc1	?	-17.9%	11.5%	1.2%	/	-19.1%[12.7 µM]
CCN(c1ccccc1)S(=O)(=O)c1ccc(OC)c(NC(=O)C2CC(=O)N(Cc3ccccc3)C2)c1 (configuration not stated)	-27.3%	-33.2%	20.7%	11.5%	/	56.2µM*
CCN(CC)c1ccc(/C=C(/C#N)C(=O)NCc2ccccc2)o1	-32.4%	-12.4%	-17.9%	-7.2%	4.6%	11.2µM*
O=C1N[C@@H](Cc2c[nH]c3ccccc23)C(=O)N[C@H]1Cc1c[nH]c2ccccc12	/	/	/	-1.1%	/	/
CCOc1ccc(N(CC)C(=O)c2cc3c(s2)-c2ccc(Cl)cc2SC3)cc1	1.2%	-14.1%	90.0%	/	/	9.9%[59 µM]
CSc1ccc(Cl)c(C(=O)N(C)CC(=O)Nc2ccc(N3CCOCC3)cc2)c1	-2.8%	-28.1%	24.6%	/	3.6%	35.5µM*
COc1ccc(C)cc1NC(=O)C(Sc1nnc(Nc2cc(C)ccc2OC)s1)c1ccccc1 (configuration not stated)	-33.6%	?	5.6%	5.2%	-12.9%	3.55µM*
Cc1cc(C)c(C(=O)c2cccs2)c(C)c1	/	33.1%	107.0%	/	/	/
